Among all 5,500 compounds or so, about 2,000 (36%) were called active. Another 18% or so got no clear call; they are omitted. Cut-off read from the data, not from the text of the source: active = normalized growth mostly below about 0.91 (no sharp cut-off); inconclusive = no clear call, values can overlap the other calls; inactive = mostly above about 0.92. Some of the results follow.
Experiment: chemical genetic growth profiling, strain panel (AID 1159580);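 note: tested at 20 µM; growth read once vehicle control cultures reached saturation at 30 °C; 1 = growth at the plate median or of vehicle wells; lower values mean less growth of the strain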
Conditions: S. cerevisiae deletion strains, growth OD

Measured: normalized growth

O=C(Cc1cccs1)NC1C(=O)N2C(C(=O)[O-])=C(C[n+]3ccccc3)CSC12 (stereo unspecified)
inactive: locus YAL013W, strain DEP1, hits give low values 1.01 | locus YAL021C, strain ccr4, hits give low values 0.966 | locus YAL026C, strain drs2, hits give low values 0.989 | locus YAL030W, strain snc1, hits give low values 0.994 | locus YBL061C, strain skt5, hits give low values 0.995 | locus YBR009C, strain hhf1, hits give low values 0.981 | locus YBR021W, strain FUR4, hits give low values 1 | locus YBR023C, strain chs3, hits give low values 0.993 | locus YBR171W, strain sec66, hits give low values 0.975 | locus YBR229C, strain ROT2, hits give low values 0.99 | locus YBR231C, strain swc5, hits give low values 0.985 | locus YBR279W, strain paf1, hits give low values 0.996 | locus YCL011C, strain gbp2, hits give low values 0.997 | locus YCL016C, strain dcc1, hits give low values 0.991 | locus YCL029C, strain bik1, hits give low values 1 | locus YCL069W, strain vba3, hits give low values 0.991 | locus YCR088W, strain abp1, hits give low values 0.982 | locus YDL005C, strain med2, hits give low values 0.968 | locus YDL035C, strain GPR1, hits give low values 0.998 | locus YDL040C, strain nat1, hits give low values 0.983 | locus YDL074C, strain BRE1, hits give low values 1.01 | locus YDL101C, strain DUN1, hits give low values 1.02 | locus YDL134C, strain PPH21, hits give low values 1 | locus YDL185W, strain tfp1, hits give low values 0.991 | locus YDL192W, strain arf1, hits give low values 0.992 | locus YDR001C, strain nth1, hits give low values 0.996 | locus YDR069C, strain doa4, hits give low values 0.964 | locus YDR101C, strain arx1, hits give low values 1.01 | locus YDR137W, strain rgp1, hits give low values 0.988 | locus YDR159W, strain sac3, hits give low values 0.962 | locus YDR162C, strain NBP2, hits give low values 1.01 | locus YDR195W, strain ref2 1.01 | locus YDR297W, strain sur2, hits give low values 0.989 | locus YDR318W, strain mcm21, hits give low values 0.998 | locus YDR334W, strain swr1, hits give low values 0.993 | locus YDR335W, strain msn5, hits give low values 0.996 | locus YDR388W, hits give low values 0.99 | locus YDR392W, strain spt3, hits give low values 0.994 | locus YDR502C, strain sam2, hits give low values 0.985 | locus YEL003W, strain gim4, hits give low values 0.969 | locus YEL037C, strain rad23, hits give low values 1 | locus YEL061C, strain CIN8 (second series), hits give low values 1 | locus YEL061C, strain CIN8, hits give low values 1.01 | locus YER015W, strain faa2, hits give low values 0.983 | locus YER016W, strain bim1, hits give low values 0.983 | locus YER110C, hits give low values 0.992 | locus YER111C, strain swi4, hits give low values 0.96 | locus YER155C, strain BEM2 (second series), hits give low values 0.987 | locus YER155C, strain BEM2, hits give low values 1 | locus YER167W, strain BCK2, hits give low values 0.991 | locus YFR010W, strain ubp6, hits give low values 0.986 | locus YGL078C, strain dbp3, hits give low values 0.99 | locus YGL086W, strain mad1, hits give low values 0.999 | locus YGL167C, strain pmr1, hits give low values 0.985 | locus YGL173C, strain kem1, hits give low values 0.982 | locus YGL227W, strain vid30, hits give low values 0.979 | locus YGL240W, strain doc1, hits give low values 0.956 | locus YGL248W, strain PDE1, hits give low values 1.02 | locus YGL253W, strain hxk2, hits give low values 0.999 | locus YGR135W, strain pre9, hits give low values 0.978 | locus YGR252W, strain gcn5, hits give low values 0.941 | locus YHR013C, strain ard1, hits give low values 0.981 | locus YHR027C, strain rpn1, hits give low values 0.991 | locus YHR030C, strain SLT2, hits give low values 1.01 | locus YHR079C, strain IRE1 (second series), hits give low values 0.996 | locus YHR094C, strain hxt1, hits give low values 0.998 | locus YHR129C, strain ARP1, hits give low values 1.01 | locus YHR142W, strain chs7, hits give low values 0.963 | locus YHR200W, strain rpn10, hits give low values 0.994 | locus YIL066C, strain RNR3, hits give low values 1.02 | locus YIL073C, strain SPO22, hits give low values 1.09 | locus YIL125W, strain kgd1, hits give low values 0.999 | locus YIR030C, strain dcg1, hits give low values 1.01 | locus YJL092W, strain hpr5, hits give low values 0.986 | locus YJL095W, strain BCK1 (second series), hits give low values 0.961 | locus YJL095W, strain BCK1, hits give low values 1.03 | locus YJL115W, strain asf1, hits give low values 0.981 | locus YJL129C, strain trk1, hits give low values 0.99 | locus YJL134W, strain LCB3, hits give low values 1 | locus YJL154C, strain vps35, hits give low values 0.983 | locus YJL164C, strain tpk1, hits give low values 0.985 | locus YJL166W, strain qcr8, hits give low values 0.979 | locus YJL168C, strain set2, hits give low values 0.994 | locus YJL187C, strain SWE1 (second series), hits give low values 1.01 | locus YJL187C, strain SWE1, hits give low values 0.978 | locus YJR043C, strain POL32, hits give low values 1.01
